Assay outcomes deposited in PubChem BioAssay by National Center for Advancing Translational Sciences (NCATS).
This is a sample that favours compounds with a hit; in the whole collection about 12% have one here.
HP1b binding inh: blocks HP1-beta chromodomain binding to methylated histone tails | Potency, µM (series often up to 114 µM), inactives show at the highest dose activity change, negative = inhibition, usual class: inhibitors | AlphaScreen HP1-beta / biotin-H3K9me3 peptide binding | P83916 | hit rate 0.56% among 390,000; also: nearly all actives have a fitted effect of over 70% in size
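HP1-beta protein (50 nM final) preincubated 30 min at room temperature with biotinylated H3(1-18)K9me3 peptide (50 nM) in PBS pH 7.4, 0.01% Tween-20, then compound added for 30 min. AlphaScreen streptavidin donor/nickel chelate acceptor beads (10 ug/mL final), 30 min dark, luminescence read.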
BAZ2B inh: blocks human BAZ2B; Q9UIF8; AlphaScreen BAZ2B-H3K14Ac peptide displacement; Potency, µM (series often up to 114 µM), for inactives: top-dose activity change, negative = inhibition, most hits filed as inhibitors; hit rate 4.4% among 360,000; AID 504333; also: % is scaled to controls: 0 for no effect and ±100 for the full control effect; nearly all actives have a fitted effect of over 60% in size
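Protein-peptide AlphaScreen: BAZ2B 50 nM, b-H3K14Ac 50 nM, 1x PBS pH 7.4 + 0.01% Tween-20. Preincubation 30 min RT; cpd 30 min RT (top 110 uM); beads 20 min RT, light-protected.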
JMJD2A Tudor inh: blocks the human JMJD2A Tudor domain | O75164 | AlphaScreen JMJD2A-Tudor / H3K4me3 peptide binding | Potency, µM (doses to about 114 µM), for the others: at the top dose activity change, negative = inhibition, most hits filed as inhibitors | hit rate 4.4% among 390,000; also: % is scaled to controls: 0 for no effect and ±100 for the full control effect; nearly all actives have a fitted effect of over 50% in size
PLK1 PBD inh: PLK1 (human) polo-box domain binding inhibition; Plk1 PBD binding of FITC phosphopeptide, fluorescence polarization; AID 720504; Potency, µM, without a hit: max response, negative = inhibition, hits mostly inhibitors; P53350; hit rate 2.8% among 360,000; also: series mostly up to about 57 µM; % is scaled to controls: 0 for no effect and ±100 for the full control effect; nearly all actives have a fitted effect of over 65% in size
G9a inh: blocks human histone lysine methyltransferase G9a; Q96KQ7; G9a H3K9 monomethylation, AlphaScreen, 2 h; Potency, µM (highest dose often 102 µM), for inactives: top-dose activity, negative = inhibition, usual class: inhibitors; hit rate 8.8% among 350,000; also: % is scaled to controls: 0 for no effect and ±100 for the full control effect; nearly all actives have a fitted effect of over 75% in size
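Quantitative HTS format: methyltransferase activity on a biotin-tagged H3K9 peptide is measured by AlphaScreen, using a rabbit anti-monomethyl-H3K9 antibody with streptavidin donor and anti-IgG acceptor beads. Final levels are 20 nM enzyme, 500 nM peptide, 20 uM SAM; 2 h RT.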
Sfp inh: blocks B. subtilis Sfp PPTase activity; Q9F4F7; Biochemical Sfp PPTase activity, qHTS; Potency, µM, for the others: largest response in the series, negative = inhibition, actives largely listed as inhibitors; hit rate 3.5% among 310,000;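 also: the enzyme is Sfp with the accession as filed and its product quenches rhodamine fluorescence; 0% = enzyme reaction without inhibitor and -100% = no enzyme wells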
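With Hepes-Na pH 7.6 buffer containing 10 mM MgCl2, Sfp (15 nM) modified BHQ-2-YbbR (12.5 uM) using rhodamine-CoA (5 uM). Two reads 30 minutes apart at 525/598 nm yielded each well's rate.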
An asterisk follows results filed as active; ? = inconclusive; . = not tested or not shown; [ ] = remark or other dose. Calls follow the shape of the dose curve; as a rule, active = well fitted curve in the direction sought with a large enough effect; inconclusive = small, poorly fitted or top-dose-only effect, or another doubt; inactive = no such curve, though single readings can be large; an effect the other way counts as inactive or inconclusive. Potency is read from the fitted curve at half-maximal effect.

SMILES | HP1b binding inh | BAZ2B inh | JMJD2A Tudor inh | PLK1 PBD inh | G9a inh | Sfp inh
O=C(c1ccc(=O)oc1)N1CCOCC1 | 22µM* | 50µM* | 45µM* | -29% | 22µM* | 6%
CCS(=O)(=O)Nc1cccc(C2=NN(S(=O)(=O)c3ccccc3)C(c3ccco3)C2)c1 (stereo not drawn) | -22% | -30% | ? | -7% | ? | ?
Cc1ccc(Sc2ccc(N3CCCC(C(=O)Nc4ccc(F)c(Cl)c4)C3)nn2)cc1 (stereo not drawn) | 43% | 3% | 8% | . | -4%[59 µM] | .
COC(=O)CN1C(=O)Nc2ccc(Br)cc2C1c1ccccc1Cl (stereo not drawn) | 18% | 4% | -17% | 1% | 71µM* | -23%
O=C(O)CCNS(=O)(=O)c1ccc2ccccc2c1 | 12% | ? | -17% | -7% | 19% | -1%
O=C(NCc1ccc2c(c1)OCO2)c1nc(S(=O)(=O)Cc2ccccc2F)ncc1Cl | 37% | -36% | 6% | 13µM* | 18µM* | 25µM*
COc1ccccc1N1CCN(CC(O)COc2ccc(Cl)c(C)c2)CC1 (stereo not drawn) | -10% | ? | 89µM* | . | ? | .
Cc1c(P(=S)(c2ccccc2)c2ccccc2)c2ccccc2n1CCCc1ccccc1 | . | . | -2% | . | . | .
N#CCOC(=O)c1sccc1-n1cccc1 | 5% | -6% | -8% | -1% | 5%[59 µM] | 18%
O=C(/C=C/c1ccco1)N1CCN(S(=O)(=O)c2ccc(F)c(F)c2F)CC1 | 28% | -23% | -8% | -7% | ? | 40µM*
O=C(N/N=C/C=C/c1ccccc1[N+](=O)[O-])c1cc(-c2ccccc2)n[nH]1 | 29% | ? | -34% | -14% | ? | ?
COc1ccc(-c2cc(C(=O)NCc3ccco3)c3ccccc3n2)cc1 | 26% | -5% | -5% | -6% | . | ?
S=C(NCc1cccnc1)Nc1ccc(Oc2ccccc2)cc1 | -9% | ? | -26% | -26% | . | 40µM*
CCCN1C2CCCC1CC(NC(=O)NC1CCCCC1)C2 (stereo not drawn) | 36% | 9% | -11% | 2% | 23% | 12%
Cc1ccc(NC(=S)NCC2CCN(C(C)c3ccccc3)C2)cc1 (stereo not drawn) | 12% | 0% | -10% | ? | 50µM* | -24%
O=S(=O)(NC(=S)c1ccccc1)c1ccccc1 | -6% | . | -35% | ? | . | .
CCOC(=O)c1ccc(NC(=O)CSc2nc(-c3cccs3)cc(C(F)(F)F)c2C#N)cc1 | 43% | -21% | 0% | . | 0%[59 µM] | .
Cc1ccc(S(=O)(=O)N2CCN(C(=O)c3ccccc3Cc3ccccc3)CC2)c(C)c1 | 30% | -19% | -14% | 0% | 0% | 0%
COc1ccc(/C=N/n2cncn2)cc1COc1ccc(NC(C)=O)cc1 | -4% | 7% | 50µM* | 27µM* | 2%[12.7 µM] | -6%
Cc1cccc(C(=O)Nc2ccc(N3CCN(c4ccc(F)cc4)CC3)c(C(=O)O)c2)c1 | 17% | -4% | ? | . | 6%[59 µM] | .
CC(=O)Nc1ccc(S(=O)(=O)/N=C2/NC(=O)/C(=C\c3ccco3)S2)cc1 | 19% | ? | -18%[11.4 µM] | ? | 22µM* | 0%
O=C(O)CCC(=O)NNC(=O)COc1cccc(Cl)c1 | 13%[57 µM] | -5% | -11% | -10% | -27% | 6%
CCC(=O)c1ccc(OCC(=O)Nc2nc(-c3cccnc3)cs2)cc1 | 6% | -10% | ? | ? | 40µM* | .
O=c1c2cc(Br)ccc2[nH]c(=S)n1Cc1ccccn1 | 47% | -4% | -8% | ? | 7.9µM* | 9%
CC1(C)Cc2c(cnn2-c2cccc(F)c2)C(NC(=O)CSc2ccccn2)C1 (stereo not drawn) | 62% | -14%[57.1 µM] | 1% | -19% | 1% | 20%
SMILES | HP1b binding inh | BAZ2B inh | JMJD2A Tudor inh | PLK1 PBD inh | G9a inh | Sfp inh
Cc1cccc(C)c1OCC(=O)NNC(=S)NC(=O)C1CC1 | 50% | -2% | -13% | -6% | 20µM* | 25%
CCOc1cc(C(=O)NCc2ccc(-c3nc4ccccc4o3)cc2)cc(OCC)c1OCC | 14% | 1% | -3% | -11% | 28µM* | 1%
Cc1cnc(C(=O)Nc2ccccc2-n2cccc2)cn1 | 5% | -11% | ? | -9% | ? | 45µM*
CCn1c(=O)cc(SCC(=O)NCCc2cc(OC)ccc2OC)c2ccccc21 | 22% | -2% | -16% | . | 1%[59 µM] | .
Cc1ccc(S(=O)(=O)N2CCOCC2)cc1NC(=O)COC(=O)/C=C/c1ccc(F)cc1 | 36% | . | -1% | 4% | . | .
C=CCc1c(C)nc2c(-c3ccccc3)cnn2c1N1CCOCC1 | 53% | 20% | -3% | -2% | 59% | -4%
O=C(CSc1n[nH]c(-c2cccnc2)n1)Nc1ccc(Br)cc1 | 13% | 2% | -34% | -15% | 8.9µM* | -8%
COc1ccc(C(=O)CN2CCN(c3ccc(Cl)cc3)CC2)cc1OC | 19% | -38% | -29% | -16% | 22µM* | 79µM*
O=C(O)C(Cc1ccccc1)N1C(=O)/C(=C/c2cccc3ccccc23)SC1=S (stereo not drawn) | . | 56µM* | . | . | ? | -19%
CCCCN(C(=O)c1cccc(S(=O)(=O)N2CCCC2)c1)c1c(N)n(CCC)c(=O)[nH]c1=O | 30% | 8% | -13% | -3% | 5%[2.33 µM] | .
CCOC(=O)c1ccc(N2C(=O)c3n[nH]c(C)c3C2c2ccc(OCC)cc2)cc1 (stereo not drawn) | 29% | . | ? | . | -28%[59 µM] | .
CC1=C(C)C(=O)C(C(CCCCCC(=O)O)c2ccccc2)=C(C)C1=O (stereo not drawn) | . | . | . | . | -23%[12.7 µM] | 2%
Cc1cc(C)n(CC(O)CN2c3ccccc3Sc3ccccc32)n1 (stereo not drawn) | -37% | 50µM* | 32µM* | -6% | ? | 2%
Cc1nn(S(=O)(=O)c2ccc(Br)cc2)c(C)c1S(=O)(=O)N1CCOCC1 | 38% | ? | -10% | -10% | 40µM* | 15%
Nc1ccc(N=Nc2ccccc2)c(N)n1 | 31% | ? | -5% | -4% | 11µM* | 9%
O=C(CSc1nnc(SCc2ccc(Cl)cc2)s1)N/N=C/c1c[nH]c2ccccc12 | 6% | 35µM* | 89µM* | -13% | ? | -23%
COc1ccc(NC(=S)N(CCc2c(C)[nH]c3ccc(C)cc23)Cc2ccco2)cc1 | -10% | ? | ? | 0% | 79µM* | 19%
OC(COC1CCCCC1)CN1CCN(c2ccccc2)CC1 (stereo not drawn) | 23% | 27% | -13% | -3% | -25% | -3%
CC(=O)c1ccc(C(=O)Nc2ccc(N3CCOCC3)cc2)cc1 | 14% | . | -6% | -2% | 5%[59 µM] | -7%
CN1CCN(c2ccc(NC(=O)COc3cccc4ccccc34)cc2)CC1 | -10% | ? | ? | -8% | ? | -6%
